Values joined by “and” are separate entries in the source; they are usually repeats but may differ in a detail not shown here. Equal entries are not always repeated. Results filed as inconclusive are left out. Where a call stands in place of a potency, no number is given. Some structures have more than one record in an assay (separate samples or runs), and their calls can disagree. Active and inactive are the calls of the source. Unless noted, the call rests on the fitted dose curve.
What was measured:
[1] = Nuclear factor erythroid 2-related factor 2/antioxidant responsive element (Nrf2/ARE) small molecule agonists: qHTS cell viability counter screen in human keratinocytes (AID 1919968; active means well fitted curve in the direction sought with a large enough effect in the repeat runs; an effect the other way counts as inactive or inconclusive; further: nearly all actives have a fitted effect of over 55% in size; further: potency means the concentration at half of the fitted maximal effect)
Summary of the method: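 After a 5 h attachment period, ARE-reporter keratinocytes were dosed with compounds in DMSO and then cultured 23 h at 37 C. Cell viability came from CellTiter-Fluor signal read after a further 1 h.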

[2] = Nuclear factor erythroid 2-related factor 2/antioxidant responsive element (Nrf2/ARE) small molecule agonists: luciferase reporter gene qHTS assay in human keratinocytes (AID 1919969); further: nearly all actives have a fitted effect of over 35% in size; further: potency means the concentration at half of the fitted maximal effect
[3] = molecular target: Gonadotropin-releasing hormone receptor (Homo sapiens) (UniProt P30968); assay: Human gonadotropin-releasing hormone receptor (GnRHR) small molecule agonists, calcium flux assay in GnRHR-HEK293 cells (AID 1920063); further: nearly all actives have a fitted effect of over 35% in size
Summary of the method: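 We seeded human GnRHR-expressing HEK293 cells for 18 hours, loaded them with calcium dye for an hour at 37 C, added test compounds, and recorded fluorescence intensity kinetically for three minutes.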

[4] = molecular target: KiSS-1 receptor (Homo sapiens) (UniProt Q969F8); assay: Human kisspeptin (KISS1R) small molecule agonists, calcium flux assay in KISS1R-HEK293 cells (AID 1920064; active means well fitted curve in the direction sought with a large enough effect in the repeat runs; an effect the other way counts as inactive or inconclusive)
Summary of the method: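 Kinetic calcium assay, 1 s sampling over 3 min at Ex/Em 480/540, in HEK293 cells engineered with human KISS1R; compounds delivered in DMSO after 1 h dye loading.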

[5] = G protein-coupled receptor (GPCR) small molecule agonists, calcium flux assay: HEK293 wild type cell line counter screen (AID 1920065)
Summary of the method: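 Calcium-sensitive dye, loaded 1 h at 37 C into cells cultured 18 h, reports compound-evoked calcium release as fluorescence (Ex/Em 480/540), measured over 3 min. Agonist mode; 15-point titrations, triplicate.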

[6] = p53 small molecule agonists, cell-based qHTS assay with human liver microsomes: qHTS cell viability counter screen (AID 1963579); further: nearly all actives have a fitted effect of over 45% in size
Summary of the method: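 Luminescent CellTiter-Glo read-out, 30 min at room temperature, gauged cytotoxicity in p53RE-bla cells exposed 16 h at 37 C to DMSO-dissolved compounds with metabolic activation by human liver microsomes and NADPH, each 0.5 mg/mL final.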

[7] = p53 small molecule agonists, cell-based qHTS assay with rat liver microsomes: qHTS cell viability counter screen (AID 1963580); further: nearly all actives have a fitted effect of over 45% in size; further: potency means the concentration at half of the fitted maximal effect
Summary of the method: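 p53RE-bla HCT-116 cells (4,000/well) rested 5 h at 37 C, then given Tox21 compounds in DMSO with rat liver microsomes (0.5 mg/mL final) plus NADPH (0.5 mg/mL final) for 16 h at 37 C. Viability read by CellTiter-Glo luminescence after 30 min at room temperature.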

[8] = p53 small molecule agonists, cell-based qHTS assay: qHTS cell viability counter screen (AID 1963581); further: nearly all actives have a fitted effect of over 45% in size
Summary of the method: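 Following 5 h attachment, HCT-116 p53RE-bla cells took up compound for 16 h at 37 C; the reporter was read with B/G FRET substrate (2 h RT), and viability then via CellTiter-Glo ATP luminescence.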

[9] = p53 small molecule agonists, cell-based qHTS assay (AID 1963582; active means well fitted activation curve with a large enough effect in the signal ratio in the repeat runs, not every such curve was filed as active; the % refers to the signal ratio)
Summary of the method: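 In this cell-based concentration-response screen, a p53 response element drives beta-lactamase; cells received DMSO-borne compounds after 5 h culture and were incubated a further 16 h before FRET substrate development.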

[10] = molecular target: 5-hydroxytryptamine receptor 2A (Homo sapiens) (UniProt P28223); assay: 5-hydroxytryptamine receptor 2A (HTR2A) small molecule antagonists, cell-based qHTS assay (AID 1963586); further: nearly all actives have a fitted effect of over 45% in size; further: potency means the concentration at half of the fitted maximal effect
Summary of the method: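 Antagonist-mode intracellular calcium assay: DOI (4 nM) added after 5 min compound pre-incubation at room temperature to dye-loaded HTR2A-CHO cells. Fluorescence followed for 3 min, sampled every second.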

[11] = molecular target: 5-hydroxytryptamine receptor 2A (Homo sapiens) (UniProt P28223); assay: 5-hydroxytryptamine receptor 2A (HTR2A) small molecule agonists, cell-based qHTS assay (AID 1963587); further: nearly all actives have a fitted effect of over 30% in size
Summary of the method: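 HTR2A-CHO cells, plated 18 h at 37 C/5% CO2, dye-loaded 1 h at 37 C; compounds in DMSO added by pin tool (agonist mode). Intracellular calcium flux read as kinetic fluorescence on FDSS over 2 min at 1 s intervals.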

[12] = molecular target: Muscarinic acetylcholine receptor M1 (Homo sapiens) (UniProt P11229); assay: Cholinergic receptor muscarinic 1 (CHRM1) small molecule antagonists, cell-based qHTS assay (AID 1963588); further: nearly all actives have a fitted effect of over 40% in size
Summary of the method: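 CHRM1-CHO calcium-flux assay, antagonist mode. Cells were seeded 18 h, dye-loaded 1 h at 37 C and given compound for 5 min at RT, then acetylcholine was added at 50nM. FDSS fluorescence was read 3 min; 15 concentrations, three runs.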

[13] = molecular target: Muscarinic acetylcholine receptor M1 (Homo sapiens) (UniProt P11229); assay: Cholinergic receptor muscarinic 1 (CHRM1) small molecule agonists, cell-based qHTS assay (AID 1963589); further: nearly all actives have a fitted effect of over 35% in size
Summary of the method: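 Measures agonist-induced intracellular calcium rise. Stable human CHRM1 CHO line, 1 h dye load at 37 C, compounds from DMSO, kinetic fluorescence read.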

[14] = cAMP Responsive Elements (CRE) small molecule agonists, cell-based qHTS assay (AID 1963590)
Summary of the method: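 A CRE-responsive beta-lactamase reporter in HEK 293T cells was used. Treatment ran 3 h at 37 C; detection used LiveBLAzer B/G FRET substrate for 2 h at room temperature.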

[15] = cAMP Responsive Elements (CRE) small molecule antagonists, cell-based qHTS assay (AID 1963591; active means well fitted inhibition curve with a large enough effect in the signal ratio in the repeat runs, not every such curve was filed as active; the % refers to the signal ratio; further: potency means the concentration at half of the fitted maximal effect)
Summary of the method: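 HEK293T cells carrying a CRE-driven beta-lactamase reporter receive compound and NKH477 (0.25 uM final) for 3 h. Fluorescence from LiveBLAzer B/G FRET substrate is read after 2 h at room temperature.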

[16] = molecular target: Beta-2 adrenergic receptor (Homo sapiens) (UniProt P07550); assay: Adrenergic beta2 receptor (ADRB2) small molecule antagonists, cell-based qHTS assay (AID 1963592); further: series mostly up to about 92 µM; nearly all actives have a fitted effect of over 50% in size
Summary of the method: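 Cells (CHO, stable ADRB2 overexpression) incubated 18-20hr at 37C; compounds added from DMSO; agonist mix (1nM isoproterenol, 100uM IBMX, 25uM Ro-20-1724) added; 0.5hr RT; d2-cAMP and anti-cAMP-cryptate added; 1hr RT; 665/615 nm read.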

[17] = molecular target: Beta-2 adrenergic receptor (Homo sapiens) (UniProt P07550); assay: Adrenergic beta2 receptor (ADRB2) small molecule agonists, cell-based qHTS assay (AID 1963593);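 further: CHO cells stably overexpressing human ADRB2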
Summary of the method: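 CHO cells stably over-expressing ADRB2 were plated overnight at 37C, then dosed with compounds plus a stimulation mix containing 100uM IBMX and 25uM Ro-20-1724 for 0.5hr at room temperature. cAMP was measured by HTRF competition, 1hr.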

[18] = molecular target: D(2) dopamine receptor (Homo sapiens) (UniProt P14416); assay: Dopamine D2 receptor (DRD2) small molecule agonists, cell-based qHTS assay (AID 1963594); further: nearly all actives have a fitted effect of over 35% in size
Summary of the method: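 HEK293 cells stably expressing DRD2 were cultured 24 h at 37 C, then given Ro20-1724 (0.1 mM final) and compounds for 10 min at room temperature. NKH477 (200nM) was then added for 30 min. cAMP was read by HTRF.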

[19] = molecular target: D(2) dopamine receptor (Homo sapiens) (UniProt P14416); assay: Dopamine D2 receptor (DRD2) small molecule antagonists, cell-based qHTS assay (AID 1963595; active means well fitted inhibition curve with a large enough effect in the signal ratio in the repeat runs, with a control signal flat; the % refers to the signal ratio)
Summary of the method: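 Human DRD2 antagonist qHTS measuring cAMP by HTRF. The cells are exposed to compound for 10 min, then to NKH477 (200 nM) and quinpirole (12 nM) for 30 min at RT, with Ro20-1724 (0.1 mM) present throughout.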

[20] = p53 small molecule agonists, cell-based qHTS assay with rat liver microsomes (AID 1963578)
Summary of the method: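 Rat liver microsome activation: microsomes 0.5 mg/mL, NADPH 0.5 mg/mL final; p53RE-bla cells, 16 h 37 C; LiveBLAzer readout, 2 h RT dark.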

Sequence of Beta-2 adrenergic receptor (Homo sapiens) (P07550 whole entry, looked up): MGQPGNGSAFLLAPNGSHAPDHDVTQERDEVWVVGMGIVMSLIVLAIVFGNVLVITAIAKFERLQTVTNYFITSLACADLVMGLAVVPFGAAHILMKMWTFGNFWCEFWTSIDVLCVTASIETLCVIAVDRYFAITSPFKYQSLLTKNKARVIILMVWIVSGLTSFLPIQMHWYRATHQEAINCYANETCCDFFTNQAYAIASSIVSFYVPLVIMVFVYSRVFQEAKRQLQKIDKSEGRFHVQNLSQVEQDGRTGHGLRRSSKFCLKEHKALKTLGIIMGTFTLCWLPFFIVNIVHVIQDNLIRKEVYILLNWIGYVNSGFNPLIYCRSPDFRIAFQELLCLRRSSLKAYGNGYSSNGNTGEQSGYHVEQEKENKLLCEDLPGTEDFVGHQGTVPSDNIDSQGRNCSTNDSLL
Sequence of KiSS-1 receptor (Homo sapiens) (Q969F8 whole entry, looked up): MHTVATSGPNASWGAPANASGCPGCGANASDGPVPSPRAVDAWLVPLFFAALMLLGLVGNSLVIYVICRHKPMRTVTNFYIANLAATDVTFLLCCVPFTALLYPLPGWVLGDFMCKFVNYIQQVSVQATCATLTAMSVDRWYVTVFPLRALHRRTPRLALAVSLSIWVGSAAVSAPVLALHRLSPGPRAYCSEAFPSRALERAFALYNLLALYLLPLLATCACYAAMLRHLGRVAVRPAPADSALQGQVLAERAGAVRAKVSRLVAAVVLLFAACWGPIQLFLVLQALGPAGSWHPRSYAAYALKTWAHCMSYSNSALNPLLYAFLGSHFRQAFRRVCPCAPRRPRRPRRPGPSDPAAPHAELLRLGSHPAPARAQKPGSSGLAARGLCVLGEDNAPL
Sequence of Gonadotropin-releasing hormone receptor (Homo sapiens) (P30968 whole entry, looked up): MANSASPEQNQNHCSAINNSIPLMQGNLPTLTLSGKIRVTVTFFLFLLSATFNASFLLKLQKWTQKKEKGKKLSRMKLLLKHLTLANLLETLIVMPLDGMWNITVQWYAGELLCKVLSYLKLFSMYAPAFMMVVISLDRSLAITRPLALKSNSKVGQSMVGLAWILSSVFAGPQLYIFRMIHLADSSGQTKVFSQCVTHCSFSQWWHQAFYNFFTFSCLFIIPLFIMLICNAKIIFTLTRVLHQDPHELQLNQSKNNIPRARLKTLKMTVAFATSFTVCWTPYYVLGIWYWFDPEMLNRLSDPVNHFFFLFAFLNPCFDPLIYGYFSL
Sequence of 5-hydroxytryptamine receptor 2A (Homo sapiens) (P28223 whole entry, looked up): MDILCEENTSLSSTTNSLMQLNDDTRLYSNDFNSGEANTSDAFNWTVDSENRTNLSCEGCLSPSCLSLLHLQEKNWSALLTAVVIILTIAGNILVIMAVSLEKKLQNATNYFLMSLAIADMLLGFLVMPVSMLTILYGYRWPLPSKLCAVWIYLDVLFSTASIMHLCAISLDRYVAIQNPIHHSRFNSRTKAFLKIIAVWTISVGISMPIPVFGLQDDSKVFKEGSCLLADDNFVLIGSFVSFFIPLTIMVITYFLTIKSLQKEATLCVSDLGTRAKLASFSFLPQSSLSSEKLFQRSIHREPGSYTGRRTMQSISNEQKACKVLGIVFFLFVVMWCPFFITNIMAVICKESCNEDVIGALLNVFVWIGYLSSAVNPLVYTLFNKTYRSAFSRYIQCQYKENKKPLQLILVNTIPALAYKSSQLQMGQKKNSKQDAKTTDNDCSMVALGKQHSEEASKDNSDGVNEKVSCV
Sequence of D(2) dopamine receptor (Homo sapiens) (P14416 whole entry, looked up): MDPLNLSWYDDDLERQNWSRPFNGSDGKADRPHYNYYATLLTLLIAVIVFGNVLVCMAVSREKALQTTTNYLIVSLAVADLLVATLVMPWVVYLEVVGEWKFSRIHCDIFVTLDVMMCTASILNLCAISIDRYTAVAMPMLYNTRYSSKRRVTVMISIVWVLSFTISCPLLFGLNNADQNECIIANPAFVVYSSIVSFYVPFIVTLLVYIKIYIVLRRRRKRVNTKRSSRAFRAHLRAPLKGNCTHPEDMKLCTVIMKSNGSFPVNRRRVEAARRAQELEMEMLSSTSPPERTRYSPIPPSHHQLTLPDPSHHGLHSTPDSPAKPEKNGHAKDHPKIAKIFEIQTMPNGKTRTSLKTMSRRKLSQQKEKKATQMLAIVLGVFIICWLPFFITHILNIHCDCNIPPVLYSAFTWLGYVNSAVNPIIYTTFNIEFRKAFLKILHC
Sequence of Muscarinic acetylcholine receptor M1 (Homo sapiens) (P11229 whole entry, looked up): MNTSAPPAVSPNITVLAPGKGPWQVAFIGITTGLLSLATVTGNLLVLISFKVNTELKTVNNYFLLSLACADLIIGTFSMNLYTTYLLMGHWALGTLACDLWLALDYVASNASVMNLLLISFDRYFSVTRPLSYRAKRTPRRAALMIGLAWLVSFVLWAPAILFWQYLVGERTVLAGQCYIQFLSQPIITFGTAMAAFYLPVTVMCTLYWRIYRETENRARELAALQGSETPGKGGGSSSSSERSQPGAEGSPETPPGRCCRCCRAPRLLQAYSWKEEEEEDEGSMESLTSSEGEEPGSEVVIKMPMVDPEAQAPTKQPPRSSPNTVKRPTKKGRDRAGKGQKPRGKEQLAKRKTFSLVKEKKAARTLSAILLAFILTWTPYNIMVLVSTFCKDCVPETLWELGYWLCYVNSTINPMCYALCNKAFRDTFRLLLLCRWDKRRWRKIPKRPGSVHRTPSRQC

Compound | Potency [1] | Potency [2] | Potency [3] | Potency [4] | Potency [5] | Potency [6] | Potency [7] | Potency [8] | Potency [9] | Potency [10] | Potency [11] | Potency [12] | Potency [13] | Potency [14] | Potency [15] | Potency [16] | Potency [17] | Potency [18] | Potency [19] | Potency [20]
CCOC(=O)CC(SP(=S)(OC)OC)C(=O)OCC (stereo not given) | inactive | 24.3 µM (active) | inactive | inactive | inactive | inactive | inactive | inactive | inactive | inactive | inactive | inactive | inactive | inactive | inactive | inactive | inactive | inactive | inactive | –
COC(=O)c1ccccc1C(=O)OC | inactive | inactive | inactive | inactive | inactive | – | inactive | inactive | – | inactive | inactive | – | inactive | inactive | inactive | inactive | – | inactive | inactive | inactive
CCBr | inactive | inactive | inactive | inactive | inactive | inactive | inactive | inactive | inactive | inactive | inactive | inactive | inactive | inactive | inactive | inactive | inactive | inactive | inactive | –
COP(=O)(OC)C(O)C(Cl)(Cl)Cl (stereo not given) | inactive | 43.7 µM (active) and 61.1 µM (active) and inactive | inactive | inactive | inactive | inactive | inactive | inactive | inactive | inactive and 8.39 µM (active) | inactive | inactive | inactive | inactive | inactive | inactive | inactive | – | inactive | –
O=C(O)C1C2CCC(O2)C1C(=O)O (stereo not given) | inactive | inactive | inactive | inactive | inactive | – | inactive | – | inactive | inactive | inactive | inactive | inactive | inactive | 27.6 µM (active) and 49.9 µM (active) | inactive | inactive | inactive | inactive | inactive
C[C@]12CCC(=O)C(O)=C1CC[C@@H]1[C@@H]2CC[C@]2(C)C(=O)CC[C@@H]12 | inactive | inactive | inactive | inactive | inactive | – | inactive | inactive | inactive | inactive | inactive | inactive | inactive | – | – | inactive | inactive | inactive | inactive | inactive
CC(C)Oc1cc(-n2nc(C(C)(C)C)oc2=O)c(Cl)cc1Cl | inactive | inactive | inactive | inactive | inactive | – | inactive | – | – | inactive | inactive | inactive | inactive | inactive | inactive | inactive | inactive | inactive | inactive | inactive
CCCCCCCCCc1ccc(O)cc1 | 27.6 µM (active) | inactive | inactive | inactive | inactive | – | inactive and 40.8 µM (active) | inactive | inactive | – | – | – | – | inactive | inactive | inactive | – | inactive | inactive | inactive
CCCC(=O)Cl | inactive | inactive | inactive | inactive | inactive | – | inactive | inactive | inactive | – | inactive | inactive | inactive | inactive | inactive | inactive | inactive | inactive | inactive | inactive
CC(C)=CC1C(C(=O)OCc2cccc(Oc3ccccc3)c2)C1(C)C (stereo not given) | inactive | inactive | inactive | inactive | inactive | – | inactive | inactive | inactive | inactive | inactive | inactive | inactive | – | inactive | inactive | inactive | inactive | inactive | inactive
[N-]=[N+]=CC(=O)OC[C@H](N)C(=O)O | inactive | inactive | inactive | inactive | inactive | – | inactive | inactive | inactive | – | – | – | – | inactive | inactive | inactive | inactive | inactive | inactive | inactive
Nc1c(Oc2ccccc2)cc(O)c2c1C(=O)c1ccccc1C2=O | inactive | inactive | inactive | inactive | inactive | inactive | inactive | inactive | inactive | inactive | inactive | inactive | inactive | inactive | inactive | inactive | – | inactive | inactive | –
Fc1cc(Br)ccc1CBr | inactive | inactive | inactive | inactive | inactive | – | – | inactive | inactive | inactive | inactive | inactive | – | inactive | inactive | inactive | – | inactive | inactive | inactive
CC1=C(C(=O)Nc2ccccc2)SCCO1 | inactive | inactive and 61.1 µM (active) | inactive | inactive | inactive | inactive | inactive | inactive | inactive | inactive | inactive | – | inactive | inactive | – | inactive | inactive | inactive | inactive | –
